Among the data in PubChem BioAssay are composite z-score, composite Z-score and z-score values, retold here.

Molecules are shown by their SMILES. Active and inactive are the calls of the source.

One test addresses Albumin (Bos taurus) (UniProt P02769). The test can be described thus: compounds binding labelled BSA control protein – biochemical, small-molecule microarray, Alexa647 label, 635/667 nm fluorescence, artefact control for SMM control protein annotation, profiling panel (AID 1118).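 Further: score merges 667 nm emission intensity and signal-to-noise per printed compound spot.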 To be noted: BSA-A647 binding, fluorescence 635 nm, higher = more signal.
Test [1] can be described thus: probe aXIP binding to arrayed compounds – biochemical, NeuroSMM set, 635/667 nm fluorescence, primary screen (AID 1119).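 Further: probe is the protein aXip251-270 applied at 1 µg/mL to compound-printed slides; binding of probe to printed compounds measured as 667 nm fluorescence plus signal to noise.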 The note with it: small-molecule microarray, higher = more signal, called active from +8 up or from −8 down.
The nature of test [2]: probe aNOTCH3 binding on compound microarray – biochemical, small-molecule microarray, 635/667 nm fluorescence, primary screen (AID 1120).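 Further: probe is a biotin-tagged antibody raised against NOTCH3 rather than NOTCH3 protein; score merges spot fluorescence near 667 nm with spot signal to noise.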 To be noted: higher = more signal.
Test [3] in a line: probe aNOTCH2 binding on compound microarray – biochemical, small-molecule microarray, 635/667 nm fluorescence, primary screen (AID 1121).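 Further: score merges feature fluorescence read at 667 nm with its signal to noise.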 To be noted: higher = more signal.
The target of test [4] is Carbonic anhydrase 2 (Homo sapiens) (UniProt P00918). The test can be described thus: compounds binding carbonic anhydrase 2 – biochemical, small-molecule microarray, Alexa647-labelled CAII, profiling panel (AID 1122). To be noted: CAII-A647 binding fluorescence, higher = more signal.
Test [5] in a line: COS7 lysate on small-molecule microarray, probe aHis, 635 nm (AID 1123).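 Further: z-score combines 667nm fluorescence intensity with signal-to-noise per printed compound spot.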 To be noted: COS7 cell lysate, fluorescence, higher = more signal.
Test [6] can be described thus: probe aLAP1 signal on lysate-treated microarray – cell lysate, small-molecule microarray, COS7 lysate, primary screen (AID 1124).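 Further: lysate comes from COS7 cells expressing LAP1 and is applied at 0.3 µg/mL; score merges spot fluorescence near 667 nm with signal-to-noise over triplicate slides.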 The note with it: probe aLAP1, fluorescence, higher = more signal.
The next test deals with Sam68 (KHDRBS1). As to the kind of experiment: compounds binding KHDRBS1 protein – biochemical, small-molecule microarray, 635 nm fluorescence, primary screen (AID 1125).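 Further: score merges 667 nm channel intensity with signal to noise over triplicate slides.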 To be noted: higher = more signal.
The test system of test [7] is Chordin-like protein 2 (CHRDL2). The test can be described thus: compounds binding chordin-like 2 – biochemical, small-molecule microarray, 635 nm fluorescence, primary screen (AID 1126).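 Further: printed compound slides probed with Chrdl2 protein at 4 µg/mL for 1 h at 4 C; score merges 667 nm emission intensity with signal to noise over three replicate slides.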 To be noted: fluorescence 635 nm, higher = more signal.
Test [8] deals with Concanavalin-A (Canavalia ensiformis) (UniProt P02866). As to the kind of experiment: compounds binding concanavalin A lectin – biochemical, small-molecule microarray, Alexa647 label, 635 nm, artefact control for SMM control protein annotation, primary screen (AID 1127).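 Further: z combines 667 nm emission intensity with signal-to-noise across three replicate slides.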 To be noted: ConA-A647 binding fluorescence, higher = more signal.
Test [9] is described as follows: compounds binding Alexa647 anti-His antibody – biochemical, small-molecule microarray, 635 nm fluorescence, artefact control for SMM control protein annotation, primary screen (AID 1128).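 Further: score merges feature fluorescence with signal-to-noise for each printed compound spot.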 To be noted: higher = more signal.
The test system of test [10] is Human papillomavirus type 1a E7 protein (residues 1-88). The test can be described thus: HPV1a E7 small-molecule binders, primary screen, biochemical, small-molecule microarray, residues 1-88, 635 nm (AID 1129). To be noted: small-molecule microarray binding, fluorescence 635 nm; higher = more signal.
Test [11] concerns the target Focal adhesion kinase 1 (Homo sapiens) (UniProt Q05397). The test can be described thus: PTK2 protein binding on printed compound slides – biochemical, small-molecule microarray, 635/667 nm fluorescence, BSA, DTT, primary screen (AID 1130).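 Further: composite of spot emission at 667 nm and signal to noise over triplicate slides.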 The note with it: 635 nm fluorescence, higher = more signal.
Test [12] deals with Fibrinogen (Alexa647-labelled). As to the kind of experiment: Alexa647-fibrinogen binding to printed small molecules – biochemical, small-molecule microarray, 635/667 nm fluorescence, artefact control for SMM control-protein annotation, profiling panel (AID 1131).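 Further: z-score merges 667 nm fluorescence with per-spot signal-to-noise over triplicate slides.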 To be noted: fibrinogen-A647 binding fluorescence, higher = more signal.
The target in test [13] is Follistatin (Homo sapiens) (UniProt P19883). The test can be described thus: FST protein binding to printed compounds – biochemical, small-molecule microarray, 635/667 nm fluorescence, primary screen (AID 1132). The note with it: 635 nm fluorescence, higher = more signal.
The target in test [14] is Fibroblast growth factor 2 (Homo sapiens) (UniProt P09038). As to the kind of experiment: basic fibroblast growth factor binding to printed compounds – biochemical, small-molecule microarray, 635/667 nm fluorescence, primary screen (AID 1133). To be noted: FGF2, fluorescence 635/667, higher = more signal.
Test [15] is described as follows: JC-1 mitochondrial potential readout, lung cancer cells – cell-based, A549, JC-1 fluorescence, basal, 24 h, 100 nL, profiling panel (AID 1138).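 Further: A549 lung adenocarcinoma cells under basal conditions with no added stimulus; test concentration not given here.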 The note with it: higher = more signal.
The subject of another test is Lefty1. As to the kind of experiment: Lefty1 protein binding to printed compounds – biochemical, small-molecule microarray, 635/667 nm fluorescence, primary screen (AID 1139). To be noted: fluorescence 635/667, higher = more signal.
Test [16] relates to wheat germ agglutinin (Triticum aestivum), Alexa647-labelled. As to the kind of experiment: Alexa647-WGA lectin binding to printed small molecules – biochemical, small-molecule microarray, 635/667 nm fluorescence, artefact control for SMM control-protein annotation, profiling panel (AID 1140).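 Further: score merges 667 nm feature emission with signal to noise over triplicate slides.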 The note with it: WGA-A647 binding, 635 nm fluorescence, higher = more signal.
Test [17] deals with Luciferin 4-monooxygenase (Photinus pyralis) (UniProt P08659). As to the kind of experiment: inhibition of purified Photinus pyralis luciferase – biochemical, luminescence, purified enzyme, 2006 set, primary screen (AID 1141).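 Further: cell-free assay with purified firefly luciferase at 100 ng per well in PBS; test concentration not given here.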 The note with it: purified firefly luciferase, SteadyGlo luminescence, 30 min; higher = more signal, called active from +8 up or from −8 down.
Sequence of Luciferin 4-monooxygenase (Photinus pyralis) (P08659 whole entry, looked up): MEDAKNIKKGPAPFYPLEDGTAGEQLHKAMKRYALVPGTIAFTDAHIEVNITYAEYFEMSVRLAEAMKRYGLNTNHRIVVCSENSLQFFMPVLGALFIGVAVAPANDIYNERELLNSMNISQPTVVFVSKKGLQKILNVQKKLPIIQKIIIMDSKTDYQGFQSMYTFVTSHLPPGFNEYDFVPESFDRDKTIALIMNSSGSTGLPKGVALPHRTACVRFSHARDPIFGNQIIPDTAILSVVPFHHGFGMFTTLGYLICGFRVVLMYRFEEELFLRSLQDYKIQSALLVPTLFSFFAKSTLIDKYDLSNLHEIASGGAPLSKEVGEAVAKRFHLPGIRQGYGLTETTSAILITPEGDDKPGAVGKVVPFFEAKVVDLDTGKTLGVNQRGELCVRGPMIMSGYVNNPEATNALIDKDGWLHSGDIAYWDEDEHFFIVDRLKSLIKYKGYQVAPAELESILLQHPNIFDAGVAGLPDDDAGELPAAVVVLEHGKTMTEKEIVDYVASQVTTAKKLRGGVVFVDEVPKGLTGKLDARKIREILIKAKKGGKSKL

Sequence of Follistatin (Homo sapiens) (P19883 whole entry, looked up): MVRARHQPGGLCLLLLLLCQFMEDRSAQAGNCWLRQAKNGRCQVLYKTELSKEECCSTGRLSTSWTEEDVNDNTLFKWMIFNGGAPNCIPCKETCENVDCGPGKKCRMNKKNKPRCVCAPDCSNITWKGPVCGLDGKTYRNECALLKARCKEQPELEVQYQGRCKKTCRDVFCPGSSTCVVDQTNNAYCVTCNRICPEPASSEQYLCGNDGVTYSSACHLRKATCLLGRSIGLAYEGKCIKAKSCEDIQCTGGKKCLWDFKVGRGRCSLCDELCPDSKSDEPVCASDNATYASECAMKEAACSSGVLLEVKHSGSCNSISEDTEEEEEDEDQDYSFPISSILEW
Sequence of Focal adhesion kinase 1 (Homo sapiens) (Q05397 whole entry, looked up): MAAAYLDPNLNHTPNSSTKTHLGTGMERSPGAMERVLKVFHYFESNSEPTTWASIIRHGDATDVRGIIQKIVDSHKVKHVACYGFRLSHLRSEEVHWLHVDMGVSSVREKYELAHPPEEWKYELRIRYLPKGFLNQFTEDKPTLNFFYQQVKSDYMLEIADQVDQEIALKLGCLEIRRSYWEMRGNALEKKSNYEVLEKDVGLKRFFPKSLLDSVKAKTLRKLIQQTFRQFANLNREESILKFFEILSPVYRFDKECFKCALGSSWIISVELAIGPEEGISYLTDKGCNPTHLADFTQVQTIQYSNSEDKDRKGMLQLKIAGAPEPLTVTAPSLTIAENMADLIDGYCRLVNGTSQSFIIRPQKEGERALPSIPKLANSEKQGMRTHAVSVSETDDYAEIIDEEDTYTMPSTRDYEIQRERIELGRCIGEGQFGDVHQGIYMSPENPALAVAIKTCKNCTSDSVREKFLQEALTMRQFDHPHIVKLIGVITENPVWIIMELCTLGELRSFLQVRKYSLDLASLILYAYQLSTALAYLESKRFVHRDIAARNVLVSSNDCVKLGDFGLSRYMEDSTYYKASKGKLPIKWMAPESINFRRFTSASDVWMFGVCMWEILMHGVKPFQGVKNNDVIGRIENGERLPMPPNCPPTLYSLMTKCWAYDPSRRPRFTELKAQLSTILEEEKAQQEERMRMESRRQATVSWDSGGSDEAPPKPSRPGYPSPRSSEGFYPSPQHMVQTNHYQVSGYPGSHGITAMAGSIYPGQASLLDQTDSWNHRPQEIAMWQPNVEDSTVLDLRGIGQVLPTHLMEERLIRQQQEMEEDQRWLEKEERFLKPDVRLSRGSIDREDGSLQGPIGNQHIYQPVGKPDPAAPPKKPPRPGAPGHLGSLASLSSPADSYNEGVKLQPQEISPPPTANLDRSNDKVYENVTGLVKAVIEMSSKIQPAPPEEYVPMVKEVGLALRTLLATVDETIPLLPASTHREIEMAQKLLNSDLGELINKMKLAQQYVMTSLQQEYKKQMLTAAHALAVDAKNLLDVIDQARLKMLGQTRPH
Sequence of Fibroblast growth factor 2 (Homo sapiens) (P09038 whole entry, looked up): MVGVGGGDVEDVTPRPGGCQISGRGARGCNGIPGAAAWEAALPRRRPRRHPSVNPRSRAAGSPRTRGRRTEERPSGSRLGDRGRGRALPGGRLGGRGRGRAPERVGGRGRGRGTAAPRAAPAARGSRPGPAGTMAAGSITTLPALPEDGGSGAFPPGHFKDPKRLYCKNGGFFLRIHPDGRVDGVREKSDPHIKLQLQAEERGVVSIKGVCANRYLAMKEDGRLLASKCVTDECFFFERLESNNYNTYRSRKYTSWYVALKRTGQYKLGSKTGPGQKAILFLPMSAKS
Sequence of Concanavalin-A (Canavalia ensiformis) (P02866 whole entry, looked up): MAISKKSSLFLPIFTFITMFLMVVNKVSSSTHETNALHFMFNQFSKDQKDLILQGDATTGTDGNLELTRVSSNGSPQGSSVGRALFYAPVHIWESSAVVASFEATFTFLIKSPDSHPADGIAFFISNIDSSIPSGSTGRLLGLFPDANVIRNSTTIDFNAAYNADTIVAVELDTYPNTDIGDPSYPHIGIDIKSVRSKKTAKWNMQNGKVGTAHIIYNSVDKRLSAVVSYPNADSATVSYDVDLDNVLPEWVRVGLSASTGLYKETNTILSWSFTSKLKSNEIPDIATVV
Sequence of Albumin (Bos taurus) (P02769 whole entry, looked up): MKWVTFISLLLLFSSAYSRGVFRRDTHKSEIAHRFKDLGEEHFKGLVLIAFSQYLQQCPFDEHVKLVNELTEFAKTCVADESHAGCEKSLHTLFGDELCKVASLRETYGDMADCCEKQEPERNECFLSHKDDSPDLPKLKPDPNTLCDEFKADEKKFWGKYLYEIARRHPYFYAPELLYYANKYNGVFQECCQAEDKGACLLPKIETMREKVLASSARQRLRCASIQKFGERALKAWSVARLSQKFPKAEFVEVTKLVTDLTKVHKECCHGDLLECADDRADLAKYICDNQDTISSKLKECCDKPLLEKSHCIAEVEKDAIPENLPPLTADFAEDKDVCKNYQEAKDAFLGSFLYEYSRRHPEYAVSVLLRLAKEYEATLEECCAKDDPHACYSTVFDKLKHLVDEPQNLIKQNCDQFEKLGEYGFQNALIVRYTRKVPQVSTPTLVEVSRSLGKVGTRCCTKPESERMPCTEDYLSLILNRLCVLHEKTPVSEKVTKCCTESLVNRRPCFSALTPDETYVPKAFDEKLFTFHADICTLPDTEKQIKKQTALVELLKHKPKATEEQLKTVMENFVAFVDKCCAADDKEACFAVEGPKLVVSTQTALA

With `CC1(C)C2C=C(C(O)C3C=CC4C(=O)NC(=O)C4N3Nc3ccc(Cl)cc3Cl)C[C@@H]1C2` (stereo not given in full), the composite z-score in the test with Albumin (Bos taurus) was found to be 0.818; in [2] it was 0.323; in [3], 0.155; in test [4] it was 0.423; in [5], 1.24; in test [6] it was 0.906. Besides, the composite z-score with Sam68 (KHDRBS1) was 0.337; in test [7], 0.061; in test [8], 0.899; in test [9] it was 1.26; in [10], 0.87; in test [11] it was -0.167. Further, the composite z-score in test [12] was 0.606; in test [13] it was 1.02; in test [14], -0.169; in the test with Lefty1 it was 0.317; in test [16], 0.698. Further, the composite Z-score in [1] is 0.392 (inactive). Besides, the figures for the z-score in [15] and in [17] were -1.44 and 0.155 (inactive), respectively.
Consider `N#Cc1ccc(NN2C(C(O)C(c3ccccc3)c3ccccc3)C=CC3C(=O)N(c4ccccc4)C(=O)C32)cc1` (stereo not given), for which the composite z-score is 0.983 with Albumin (Bos taurus); 0.673 in test [2]; 0.11 in [3]; 0.407 in test [4]; 2.95 in test [5]; -0.0751 in [6]. Further, the composite z-score in the test on Sam68 (KHDRBS1) was 1.3; in test [7] it was -0.558; in [8], 1.17; in test [9], 0.238; in [10], 1.26; in test [11], 0.545. For the same compound, the composite z-score in test [12] is 1.01; in test [13], 0.337; in [14] it was -0.469; with Lefty1, -0.0452; in test [16], 1.4. In addition, the composite Z-score in [1] was -0.442 (inactive). The z-score in [15] was 1.49; in [17], 0.523 (inactive).
`CC(C)N1C(=O)[C@@]2(Cc3ccccc31)c1ccccc1C(=O)N(Cc1ccccc1Cl)[C@H]2c1ccc(CO)cc1`: the composite z-score was -0.594 in the test with Albumin (Bos taurus); -0.321 in test [2]; -0.152 in [3]; -0.154 in test [4]; -0.472 in test [5]; -0.289 in [6]. For the same compound, the composite z-score with Sam68 (KHDRBS1) was -0.162; in [7], -0.465; in test [8], 0.0302; in test [9], -0.145; in test [10], -1.3; in test [11], -0.236. Also, the composite z-score in test [12] is -2.02; in test [13], -1.17; in test [14], -0.468; in the test on Lefty1, -0.391; in test [16], -0.0789. Further, in test [1], the composite Z-score is 0.203 (inactive). Also, the z-score in test [15] was -0.176; in [17] it was 0.847 (inactive).
Turning to `CCCCN1CC=CC23O[C@@H]4C=CCCOC(=O)C4[C@H]2C(=O)N(CCCCCCO)[C@@H]3C1=O` (stereo not given in full), the composite z-score was 0.339 with Albumin (Bos taurus); -0.275 in test [2]; -0.175 in test [3]; 0.876 in test [4]; 0.376 in [5]; 0.316 in test [6]. The composite z-score was 0.474 in the test on Sam68 (KHDRBS1); -1 in test [7]; -0.254 in [8]; 0.435 in [9]; -0.268 in [10]; 0.0134 in [11]. Also, the composite z-score in test [12] is -0.796; in [13], 0.0593; in test [14] it was -0.88; with Lefty1, 1.28; in [16], 0.379. The composite Z-score in [1] is 0.0289 (inactive). The values for the z-score in test [15] and in test [17] were 0.807 and -0.947 (inactive), respectively.
With `CCOC(=O)C[C@H]1[C@H](OC(=O)c2ccccc2-c2ccccc2)[C@@H](NC(=O)CC(C)C)c2cc(OCCCO)ccc2N1C(=O)Cc1ccc(OC)cc1`, the composite z-score with Albumin (Bos taurus) was 0.401; in [2], 0.0708; in test [3], -0.118; in [4], -0.132; in [5] it was 0.761; in [6] it was -0.201. Further, the composite z-score in the test with Sam68 (KHDRBS1) is 0.488; in test [7] it was 0.246; in [8], 0.482; in test [9], -0.272; in [10], 0.149; in test [11], -0.0432. Besides, the composite z-score in test [12] is 0.522; in [13] it was -0.247; in [14], 0.268; in the test on Lefty1, 0.108; in test [16] it was 0.288. Also, the composite Z-score in test [1] is 0.692 (inactive). The z-score in test [15] is 1.15; in test [17], -0.0339 (inactive).
With `COCCOC(=O)N1C(=O)[C@@]2(c3cc(C#Cc4ccc(OC)cc4)ccc31)[C@H](c1ccc(OCCO)cc1)N1[C@H](c3ccccc3)[C@H](c3ccccc3)OC(=O)[C@H]1[C@@H]2C(=O)N1CCN(c2ncccn2)CC1`, the composite z-score with Albumin (Bos taurus) was -0.701; in test [2], -0.0311; in test [3] it was -0.102; in test [4], 0.357; in [5], 0.977; in test [6], 0.182. The composite z-score in the test on Sam68 (KHDRBS1) stood at 1.33; in test [7], 0.575; in test [8], 1.11; in test [9] it was 0.343; in test [10], 1.15; in [11], 0.424. Also, the composite z-score in test [12] was -0.51; in test [13] it was 1.21; in [14], 1.43; with Lefty1, 1.28; in [16], -0.0073. In test [1], the composite Z-score was -0.799 (inactive). Besides, the z-score in [15] is -0.918; in [17], -0.618 (inactive).
